# Only some compounds are listed: those with a hit (about 0.88% of all), similar ones and a draw of the others.
# CtBP-E1A inh: inhibitors of CtBP/E1A interaction; activity change, % (concentration not given with the values); 340,000 tested, 0.49% active; AlphaScreen GST-E1A/His-CtBP binding, 1536-well; active compounds read low; AID 651724; in the data active = activity change below about -65%; inconclusive = mostly about -30% to -63%; also: % is scaled to controls: 0 for no effect and ±100 for the full control effect
#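 Protein mix (5X: 125 nM each GST-E1A, His-CtBP) was incubated with pinned compound 2 h at 37 deg C in dark, in 50 mM Tris pH 8.0 buffer with 300 mM NaCl. Glutathione donor and nickel acceptor beads followed; AlphaScreen signal read after 1 h.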
# Six1-Eya2 blk: Six1/Eya2 interaction inhibition; AlphaScreen GST-Six1/His-Eya2 binding, biochemical; active compounds read low; 360,000 tested, 0.56% active; activity change, % (concentration not given with the values); AID 651725; Q15475+O00167; in the data active = activity change below about -65%; inconclusive = mostly about -30% to -63%; also: % is scaled to controls: 0 for no effect and ±100 for the full control effect
#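 GST-Six1 + His-Eya2 (5X stock: 250/500 nM); Tris pH 8.0, 300 mM NaCl, 0.05% BSA, 0.02% Tween 20; GSH donor/Ni acceptor beads; 1 h 37 °C dark; AlphaScreen readout.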
# RGS4 inhibitor: inhibitors of human regulator of G protein signaling 4; Potency, µM (top dose mostly 114 µM), without a hit: at the highest dose activity change, negative = inhibition, usual class: inhibitors; AID 504845; 390,000 tested, 0.039% active; Transcreener GDP fluorescence polarization, RGS4-accelerated GTP hydrolysis; also: potency is read from the fitted curve at half-maximal effect; % is scaled to controls: 0 for no effect and ±100 for the full control effect; nearly all actives have a fitted effect of over 75% in size
# Target sequence (P49798 whole entry, looked up): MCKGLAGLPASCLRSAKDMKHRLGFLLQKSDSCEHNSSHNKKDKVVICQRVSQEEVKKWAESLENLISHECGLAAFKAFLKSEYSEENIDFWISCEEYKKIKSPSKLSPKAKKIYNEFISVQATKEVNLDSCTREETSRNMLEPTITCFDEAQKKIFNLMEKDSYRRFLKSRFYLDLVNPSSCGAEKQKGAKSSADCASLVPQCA
#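 MLSMR compounds (23 nl, pin-transferred) preincubated 10 min at room temperature with a 500nM (2x) first reagent, then RGS4 at 900nM (2x) plus Transcreener GDP mix added; fluorescence polarization (620/688 nm) read before and after 90 min at 30 °C.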
# GRP78 ERSR act: induces the endoplasmic reticulum stress response in human glioma cells; U87-MG GRP78 promoter luciferase reporter, 16 h; 420,000 tested, 0.02% active; Potency, µM, for inactives: at the highest dose activation, usual class: activators; also: potency is read from the fitted curve at half-maximal effect; series mostly up to about 76 µM; % of control where 0% means no effect; nearly all actives have a fitted effect of over 35% in size
#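 Stably transfected U87-MG human glioma cells carrying a GRP78-based luminescent sensor were seeded at 1000 cells/well, pin-dosed with compounds and incubated 16 h. Luciferase reagent was then added, and end-point luminescence was read after 10 min at room temperature.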
# Akt phos inh: Akt phosphorylation inhibition; Neuro2A IGF-stimulated pAkt S473 HTRF, 20 min; active compounds read low; activity change, % for hits at 50 µM; 360,000 tested, 0.32% active; AID 651550; in the data active = activity change below about -80%; inconclusive = mostly about -51% to -80%; also: % is scaled to controls: 0 for no effect and ±100 for the full control effect
#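 Single-point screen (50 µM final compound) in Neuro2A cells stimulated 20 min with 6 nM IGF at 37 deg C. After lysis, Ser473-phosphorylated Akt read by HTRF (ex 330 nm, em 615/665 nm) as the 665/615 ratio.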
# An asterisk follows results filed as active; i = inactive; ? = inconclusive; nt = no result given; [ ] = another dose, or the depositor's remark. Unless noted, calls follow the shape of the dose curve; as a rule, active = well fitted curve in the direction sought with a large enough effect; inconclusive = small, poorly fitted or top-dose-only effect, or another doubt; inactive = no such curve, though single readings can be large; an effect the other way counts as inactive or inconclusive.
SMILES,CtBP-E1A inh,Six1-Eya2 blk,RGS4 inhibitor,GRP78 ERSR act,Akt phos inh
O=C(C[N+]1(CCO)CCOCC1)c1cccc2ccccc12,nt,nt,nt,-4%,nt
COCC(=O)Nc1cc(C(=O)N2CCc3ccccc3C2)c2c(c1)nc(-c1ccncc1)n2C,nt,nt,nt,-4%,nt
COCCCn1c(=S)[nH]c2ncccc2c1=O,3,6,-29%,-4%,-122%*
Nc1c(SCCC(=O)O)ccc2c1C(=O)c1ccccc1C2=O,-15,-67*,-31%,-4%,i
CCNc1nc(C)c2cc(Br)c(=O)n(CC)c2n1,1,-1,2%,-3%,-104%*
Cc1nc(NCC(=O)c2c[nH]c3ccccc23)sc1C,nt,nt,nt,1%,nt
CC(C)Cc1nc2cc(NS(=O)(=O)N(C)C)cc(C(=O)N3CCOc4ccccc4C3)c2n1C,nt,nt,nt,-1%,nt
CCN(CC)C(=O)Cn1cnc2c1c(=O)n(C)c(=O)n2C,-2,6,5%,-2%,i
COc1ccccc1NC(C)C(=O)c1c[nH]c2ccccc12 (stereo not given),nt,nt,nt,0%,nt
O=[N+]([O-])c1ccc(Cl)c(S(=O)(=O)/N=C(/Sc2ccc(Br)cc2)c2ccccc2)c1,nt,nt,?,-3%,nt
O=C(CN(CCc1c[nH]c2ccccc12)S(=O)(=O)c1ccccc1)N1CCCCCC1,nt,nt,nt,-3%,nt
Cc1ccc(-c2noc(CCC(=O)N(C)c3ccccc3F)n2)cc1,nt,nt,-7%,0%,nt
O=[N+]([O-])c1ccc(Oc2ccc(N=C=S)cc2)cc1,nt,nt,nt,-4%,nt
CCCCCCC(=O)O[C@@H]1CC[C@H]2[C@@H]3CCc4cc(O)ccc4[C@H]3CC[C@]12C,nt,nt,nt,7%,nt
CCOC(=O)c1ccc(N(C(=O)c2ccccc2)c2ccccc2)cc1,nt,nt,nt,-1%,nt
Cc1c(C(=O)N/N=C/c2ccc(O)c(Br)c2)sc(N)c1C#N,-65*,?,-12%,0%,i
Cc1c(NC(=O)c2ccc(F)c(S(=O)(=O)N3CCOCC3)c2)c(=O)n(-c2ccccc2)n1C,-5,3,-24%,0%,-106%*
O=C(CSc1nnc(-c2cccnc2)o1)Nc1nccs1,?,-71*,1%,-3%,i
COc1ccc(OC)c(NC(=O)CSc2ncnc3sc(C)cc23)c1,-73*,?,-44%,-6%,i
CCOc1ccccc1NC(=O)CSc1ccc2nnc(-c3cccnc3)n2n1,-85*,-79*,23%,-1%,i
O=C(CNCc1ccccn1)Nc1cc(S(=O)(=O)N2CCCCC2)ccc1Cl,-88*,-86*,-28%,-4%,i
O=c1cc(-c2ccccc2)[nH]n1-c1nc2ccccc2[nH]1,-77*,-81*,-16%,-3%,i
COCCn1c(-c2ccccc2)cnc1N,?,-88*,9%,-3%,i
COC(=O)CN(c1c(C)cccc1C)S(C)(=O)=O,6,2,2%,-1%,i
COC(=O)c1nn(-c2ccccc2)c(Sc2ccc(C)cc2)c1/C=N/O,0,-6,5%,-4%,i
SMILES,CtBP-E1A inh,Six1-Eya2 blk,RGS4 inhibitor,GRP78 ERSR act,Akt phos inh
CCOc1ccc(NC(=O)c2cc(F)c(F)cc2Cl)cc1OCC,-97*,-6,-6%,-2%,i
CCOc1ccc(/C=N/NC(=O)C(O)c2ccccc2)c(O)c1 (stereo not given),-85*,?,-21%,2%,i
COc1ccc(CCn2c(N)c(C#N)c3nc4ccccc4nc32)cc1OC,-69*,-65*,2%,-6%,i
COc1cccc(/C=N/NC(=O)CNC(=O)C2COc3ccccc3O2)c1O (stereo not given),-83*,?,9%[11.4 µM],-3%,i
OC[C@H]1O[C@@H](n2cnc3c2NC=NC[C@H]3O)C[C@@H]1O,nt,nt,nt,-5%,nt
COc1cccc(/C=N/NC(=O)c2ccc(-c3ccccc3)cc2)c1O,-4,7,30%,-3%,i
COC(=O)c1nn(-c2ccccc2)c(Sc2ccccc2)c1/C=N/O,1,-4,2%,0%,-107%*

# Compound activity deposited in PubChem BioAssay by National Center for Advancing Translational Sciences (NCATS).
